Experimental data as given in the supplement of paper PMC10849652.
About 7,900 targets were measured; listed, in parts, are those with a hit and a random draw of the rest. About 0.6% of all pairs of compound and target were hits.

Assays:
Assay in all cases: log2 fold change, soluble protein after heating vs DMSO (PISA); higher = thermal stabilisation; K562 cells, 10 uM, 30 min; active = over 0.2 and 3.5 SD of the protein, either way, in both replicates (recomputed)
AAGAB = AAGAB (UniProt Q6PD74)
How it was run: (§1)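 K562 cells at 2×10^6 cells/mL were exposed to 10 μM compound for 30 min, then aliquots were heated for 3 min across 48°C-58°C, pooled, and extracted in PBS containing 0.5% NP-40 at 4°C. The supernatant after 21,000xg for 90 min was taken as soluble protein and measured by TMTpro 16plex LC-MS/MS with channel sums equalised. Thermal stability is reported relative to control samples, with values from duplicates. Fold changes are given on a log2 scale.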

AAK1 [1] = molecular target: AAK1 (UniProt A0A096LP25)
How it was run: as §1

AAK1 [2] = molecular target: AAK1 (UniProt Q2M2I8)
How it was run: as §1

Measured: log2 fold change

Sequence of AAGAB (Q6PD74 whole entry, looked up): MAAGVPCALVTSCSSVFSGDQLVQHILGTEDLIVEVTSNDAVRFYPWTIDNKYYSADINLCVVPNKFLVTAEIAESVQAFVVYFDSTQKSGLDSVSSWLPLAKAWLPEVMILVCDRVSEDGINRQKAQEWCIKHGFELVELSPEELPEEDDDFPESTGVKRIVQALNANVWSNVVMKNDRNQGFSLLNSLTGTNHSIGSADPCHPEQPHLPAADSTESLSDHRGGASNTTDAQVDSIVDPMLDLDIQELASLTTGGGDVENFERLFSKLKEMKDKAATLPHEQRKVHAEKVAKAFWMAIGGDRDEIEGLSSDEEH
Sequence of AAK1 (UniProt Q2M2I8) (Q2M2I8 whole entry, looked up): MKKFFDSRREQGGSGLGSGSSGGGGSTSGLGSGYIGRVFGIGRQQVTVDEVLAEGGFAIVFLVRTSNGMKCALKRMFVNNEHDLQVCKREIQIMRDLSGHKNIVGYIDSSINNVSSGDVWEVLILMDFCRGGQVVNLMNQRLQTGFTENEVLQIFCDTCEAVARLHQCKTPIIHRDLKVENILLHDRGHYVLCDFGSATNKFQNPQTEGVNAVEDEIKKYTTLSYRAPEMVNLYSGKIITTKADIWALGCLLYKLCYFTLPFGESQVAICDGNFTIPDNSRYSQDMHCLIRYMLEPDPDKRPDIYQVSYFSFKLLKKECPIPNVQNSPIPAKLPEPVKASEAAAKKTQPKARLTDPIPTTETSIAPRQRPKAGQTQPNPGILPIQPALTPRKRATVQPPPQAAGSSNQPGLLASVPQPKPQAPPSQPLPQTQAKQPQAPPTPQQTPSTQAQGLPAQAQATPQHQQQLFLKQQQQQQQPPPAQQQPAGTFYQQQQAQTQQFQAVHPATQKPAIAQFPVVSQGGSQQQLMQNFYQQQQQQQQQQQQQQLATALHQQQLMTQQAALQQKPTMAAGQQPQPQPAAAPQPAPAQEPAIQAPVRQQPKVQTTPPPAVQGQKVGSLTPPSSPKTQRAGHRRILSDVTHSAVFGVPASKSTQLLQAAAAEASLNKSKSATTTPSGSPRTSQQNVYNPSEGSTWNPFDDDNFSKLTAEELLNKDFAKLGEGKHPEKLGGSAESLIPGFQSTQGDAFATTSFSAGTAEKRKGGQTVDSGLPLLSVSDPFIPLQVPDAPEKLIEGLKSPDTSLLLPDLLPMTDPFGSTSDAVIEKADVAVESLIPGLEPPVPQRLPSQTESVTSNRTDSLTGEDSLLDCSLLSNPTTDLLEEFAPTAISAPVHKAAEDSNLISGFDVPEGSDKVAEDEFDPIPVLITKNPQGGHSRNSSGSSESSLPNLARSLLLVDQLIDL

C[C@H](Nc1ncnc2nc[nH]c12)c1cc2cccc(Cl)c2c(=O)n1-c1ccccc1 [duvelisib]
inactive: AAGAB -0.1 | AAK1 [1] 0.007 | AAK1 [2] 0.186

C=CC(=O)N1CCC[C@@H](n2nc(-c3ccc(Oc4ccccc4)cc3)c3c(N)ncnc32)C1 [ibrutinib]
inactive: AAGAB 0.026 | AAK1 [1] 0.074 | AAK1 [2] 0.051

CN(CCOc1ccc(C[C@@H]2SC(=O)NC2=O)cc1)c1ccccn1 (racemic) [rosiglitazone]
inactive: AAGAB 0.029 | AAK1 [1] 0.107 | AAK1 [2] 0.04
